Screens (PubChem)
ClpP mod: qHTS Assay for Activators of ClpP; ATP-dependent Clp protease proteolytic subunit (Bacillus subtilis (strain 168)), P80244; purified B. subtilis ClpP, FRET peptide cleavage, 20 min; Potency, µM (doses to about 57.5 µM), for the others: top-dose activity change, negative = active; 340,000 compounds, 1.9% hits; AID 651965, 2013; active = well fitted falling curve with a large enough effect; inconclusive = small, poorly fitted or top-dose-only effect; inactive = no such curve, though single readings can be large or run the other way; note: the source files actives as falling curves though it sought activators and does not explain the sign; nearly all actives have a fitted effect of over 65% in size
Target sequence (P80244 whole entry, looked up): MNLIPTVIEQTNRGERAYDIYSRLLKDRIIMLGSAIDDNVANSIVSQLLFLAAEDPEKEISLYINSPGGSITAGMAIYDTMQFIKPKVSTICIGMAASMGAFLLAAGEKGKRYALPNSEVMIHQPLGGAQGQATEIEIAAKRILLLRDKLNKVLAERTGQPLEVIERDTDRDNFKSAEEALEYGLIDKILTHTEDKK
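FRET quenching reversal measured ClpP activation: 10 microg/mL B. subtilis ClpP at pH 8 with the FRET-FV decapeptide, read at 430 nm after 320 nm excitation. The 20-min minus 0-min signal was scaled between DMSO/no-enzyme wells and ADEP (5.8 microM final).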
Abeta rescue: restores growth of yeast expressing A-beta42 peptide | yeast expressing A-beta42, growth rescue, OD600, 48 h; response scale: 0% DMSO, 100% iron-clioquinol control | Potency, µM (doses to about 46.1 µM), hits mostly activators | 410,000 compounds, 0.063% hits | AID 1347071; note: nearly all actives have a fitted effect of over 55% in size
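Growth rescue measured by 600 nm absorbance after 48 h yeast culture at 30 C with compound. Values normalized between DMSO and an equimolar ferric chloride plus clioquinol control.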
Mm-Cpn inhibitor: blocks the Methanococcus maripaludis chaperonin Mm-Cpn | purified Mm-Cpn ATPase, ADP Transcreener TR-FRET | Potency, µM (top dose mostly 76.9 µM), for inactives: top-dose activity, negative = inhibition, actives largely listed as inhibitors | 330,000 compounds, 0.031% hits; note: % is set by controls: 0 for no effect and ±100 for the full control effect; nearly all actives have a fitted effect of over 80% in size
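TR-FRET (320 nm excitation; 590 and 665 nm emission) reports ADP made from 10 uM ATP by 25 nM enzyme; compounds were preincubated 10 min, reaction run 30 min, both at 37°C.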
TDP-43 yeast inh: TDP-43 toxicity inhibition in yeast. Potency, µM (series often up to 46.1 µM), inactives show at the highest dose growth rescue (activation), hits mostly activators. TDP-43 expressing yeast growth rescue, BacTiter-Glo, 24 h. 410,000 compounds, 1.8% hits. AID 652104; note: % of control where 0% means no effect; nearly all actives have a fitted effect of over 50% in size
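Growth rescue of TDP-43-toxic yeast measured as ATP luminescence (BacTiter-Glo). Cells grown to mid-log in raffinose, induced in galactose at OD600=0.02, exposed to compound 24 hr at 30 deg C.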
aSyn yeast inh: alpha-synuclein toxicity inhibition in yeast; Yeast expressing alpha-synuclein, growth rescue, BacTiter-Glo, 24 h; Potency, µM (top dose mostly 46.1 µM), without a hit: at the highest dose growth rescue (activation), usual class: activators; 370,000 compounds, 0.14% hits; AID 652106; note: % of control where 0% means no effect; nearly all actives have a fitted effect of over 65% in size
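Readout is rescue of growth in alpha-synuclein-expressing yeast, so inhibitors of toxicity appear as activators. Growth after 24 hr at 30 deg C in galactose medium is quantified by luminescence.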
FUS yeast rescue: FUS proteinopathy suppression in yeast | S. cerevisiae FUS-expressing, growth rescue, OD600, 24 h | Potency, µM (doses to about 76.6 µM), most hits filed as activators | 390,000 compounds, 0.24% hits;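 note: plate controls were DMSO vehicle for no effect and reference control for full effect; nearly all actives have a fitted effect of over 55% in size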
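Yeast FUS proteinopathy model; galactose-induced FUS (2%), starting OD 0.005. Cpds in dilution series, 24hr, 30C, 99% humidity. Abs 600 nm growth. Pos ctrl CP55940 (top 92uM final); neg ctrl DMSO.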
* marks the source's active call; other numbers are inactive results; i = inactive; ? = inconclusive; . = no result given; [ ] = another dose, or the depositor's remark. Most compounds without a hit are left out; they make up all but 3.6% or so of the library. Unless noted, calls come from the whole dose curve; as a rule, active = well fitted curve in the direction sought with a large enough effect; inconclusive = small, poorly fitted or top-dose-only effect, or another doubt; inactive = no such curve, though single readings can be large; an effect the other way counts as inactive or inconclusive. Potency is the fitted concentration of half-maximal effect.

SMILES	ClpP mod	Abeta rescue	Mm-Cpn inhibitor	TDP-43 yeast inh	aSyn yeast inh	FUS yeast rescue
CCCCCCSc1ccc([C@H]2N[C@@](C)(C(=O)OC)[C@H]3C(=O)N(C)C(=O)[C@@H]23)cc1	-20%	i	-7%	?	?	13µM*
O=C(CCCC(=O)c1ccccc1)Nc1ccc(F)cc1	?	i	-1%	5.6µM*	-8%	i
COc1cc(OC)cc(C(=O)Nc2sc3c(c2C(N)=O)CCC3)c1	.	i	-1%	-12%	3.5µM*	i
CCCCCc1ccc(NC(=O)O[C@@H]2CC[C@@]34CCCN3C(=O)CCC[C@H]4C2)cc1	.	.	.	.	.	22µM*
Cc1nn2c(nc(N3CCCCC3)c3ccccc32)c1C=O	13µM*	i	-1%	?	3%	i
CCc1c(C)nc2nncn2c1Nc1ccc(Cl)cc1	2%	i	.	?	.	i
COC(=O)c1ccc(OC)c(CN2CCCN(Cc3ccc(C)cc3)S2(=O)=O)c1	-3%	?	.	21%	.	i
COc1ccc2c(c1)C(=O)CC(c1ccc(OC)c(OC)c1)O2 (centres undefined)	1%	i	0%	15%	2%	i
Cc1cccc(/C(N)=N/OC(=O)c2ccco2)c1	-3%	i	0%	22µM*	-38%	i
Cc1cn2c(=O)cc(COC(=O)c3ccc(NC(=O)c4ccccc4C)cc3)nc2s1	-7%	i	.	24%	.	i
O=c1c2[nH]c3ccc(F)cc3c2ncn1CCCN1CCOCC1	20µM*	i	0%	-23%	-5%	i
FC(F)(F)COc1ccc(-c2nnc(SCc3ccccc3)o2)cn1	18µM*	i	-3%	7%	4%	i
O=C(NNC1=C(C(=O)C(F)(F)F)CCC1)c1ccccc1O	-16%	i	-1%	-18%	-9%	i
CC(C)(C)OC(=O)N1CCC(c2c(C(=O)N3CCC(c4ccccc4)C3)cnn2-c2ccc(Cl)cc2)CC1 (centres undefined)	2%	i	.	14%	.	i
CCCc1cc(C(=O)NNC(=S)Nc2cccc(C)c2)cs1	5%	i	-11%	8.9µM*	-6%	.
CC(C)(C)S(=O)N1Cc2cc(C(=O)NCc3ccc4c(c3)OCO4)nc(-c3cccc(-c4cc5ccccc5o4)c3)c2[C@@H]1CCO (some centres undefined)	-17%	i	.	-10%	-18%	28µM*
O=C(Nc1ccc(Nc2ccccc2)cc1)c1ccc(Cl)cc1	-2%	i	.	5%	11%	i
O=C(NC1CC(=O)N(c2cccc(F)c2)C1)C1CC1 (centres undefined)	-1%	i	.	10%	.	i
O=C1C=C(c2cc(F)ccc2F)C[C@@H](c2ccc(F)cc2)C1	1%	i	1%	22µM*	10%	i
Cc1ccc(-n2ncc3c(NCCc4ccccc4)ncnc32)cc1Cl	32µM*	i	.	?	.	i
CC1=CC(C)(C)NC(=S)N1C(C)c1ccccc1 (centres undefined)	1%	10µM*	1%	15%	-7%	i
CC1CCc2c(sc3nnn(Cc4ccc(F)cc4)c(=O)c23)C1 (centres undefined)	-2%	i	.	17%	.	i
C=CCn1c(O)c(N=NC(=S)Nc2cccc(OC)c2)c2ccccc21	1%	?	2%	16µM*	22µM*	i
Cc1ccccc1CS(=O)(=O)CCC(=O)N1CCN(c2ccc(N3CCOCC3)nn2)CC1	22µM*	i	-3%	-5%	-5%	i
Cc1cccc(S(=O)(=O)c2c(N)n(-c3ccccc3)c3nc4ccccc4nc23)c1	14µM*	i	-2%	-9%	1%	.
SMILES	ClpP mod	Abeta rescue	Mm-Cpn inhibitor	TDP-43 yeast inh	aSyn yeast inh	FUS yeast rescue
COc1ccc(CNC(=O)c2cc3cc4ccc(C)cc4nc3o2)cc1	-14%	i	.	6%	.	i
COc1ccc(C)cc1NC(=O)c1cc(S(=O)(=O)N2CCc3ccccc3C2)ccc1F	-21%	i	.	10%	.	i
CCC(=O)N1CCN(c2nc(-c3ccccc3)c3c(c2C#N)CCCC3)CC1	32µM*	i	0%	?	-21%	i
COc1ccc(OC)c(NC(=O)c2ccc(NC(C)=O)cc2)c1	1%	i	2%	-5%	2%	i
Cc1ccc(C(=O)NCC(c2ccc3c(c2)OCO3)N2CCN(C)CC2)cc1C (centres undefined)	-1%	i	.	11%	.	i
O=[N+]([O-])c1ccc(-c2nc(Cl)c3c(n2)CCCC3)o1	-4%	i	.	7.1µM*	-6%	i
COC(=O)C1CCN(C(=O)c2cc(-c3ccc(Cl)s3)nc3ccccc23)CC1	3%	i	?	35µM*	?	?
CCn1cc(/C=N/NS(=O)(=O)c2ccc(OC)cc2)c(C)n1	32µM*	i	2%	14%	-2%	i
COc1cc(NC(=O)c2ccc3c(c2)OCCO3)ccc1NC(=O)c1cccs1	.	i	0%	13µM*	-13%	i
CCn1c(/C=C\c2ccccc2C)nc2ccccc2c1=O	0%	i	1%	22µM*	-5%	i
COc1cc(/C=C2/C(=O)ON=C2C)cc(Cl)c1O	.	?	0%	6%	-10%	i
Cc1ccc2oc(=O)c3cc(C(=O)N4CCN(c5ccccc5F)CC4)sc3c2c1	-4%	i	.	3%	.	i
COc1cc(C2CC(=O)Nc3c2c(C)nn3-c2nncc(-c3ccccc3)n2)cc(OC)c1OC (centres undefined)	-1%	i	.	3%	.	i
Cc1c(C(=O)c2ccccc2C(=O)O)sc2ccccc12	.	i	?	11µM*	1%	i
Cc1cc(N2CCN(C(=O)c3ccoc3)CC2)n2nc(-c3ccccc3)cc2n1	-20%	i	.	-7%	0%	i
CCOc1ccc(S(=O)(=O)Nc2nc3ccccc3nc2N2CCN(C)CC2)cc1	?	i	1%	12%	0%	i
Cc1ccc(-c2c(C#N)c(N)nc3c2CCCCC3)o1	5%	i	-6%	-6%	-18%	i
Cc1cccc(C)c1OC(=O)CSc1nnc(-c2ccc3c(c2)OCO3)o1	25µM*	i	.	12%	.	i
CCN1C(=O)[C@H]2[C@H]3[C@H](O)[C@H](O)CC(=O)[C@@H]3CC[C@H]2C1=O	-1%	.	.	.	-6%	.
COc1cc2c(NC3CCN(C)CC3)nc(N3CCCCC3)nc2cc1OCCOCCN(C)C	4%	.	.	.	1%	.
